# About 79,000 compounds went through this panel and 15% of them were active in at least one assay; those are over-represented in the sample as a whole. A number with no mark means an inactive call. The source made the active and inactive calls. Cut-off read from the data, not from the text of the source: active = growth inhibition above about 70%; inactive = the rest.
# Experiment: NCI Yeast Anticancer Drug Screen. Data for the mlh1 rad18 strain (AID 175)
# Settings: S. cerevisiae mlh1 rad18 strain growth inhibition; at 50.0 µM; stronger effect = higher value
# How it was run: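 Compound-treated yeast growth, normalised to vehicle controls. Strain bears defined DNA repair mutations.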
row,SMILES,growth inhibition
1,CC12CCC(=O)C=C1CCC1C2CCC2(C)C(O[Si](C)(C)OC3CCC4C5CCC6=CC(=O)CCC6(C)C5CCC34C)CCC12 (stereo not given),96.8% (active)
2,CC1=C[C@H]2O[C@H]3C[C@H]4OC(=O)/C=C\C=C\C(=O)OCC[C@@H](C)[C@H](O)C(=O)OC[C@@]2(CC1)[C@@]4(C)[C@]31CO1,92% (active)
3,CCCCCCCC[As](C)(=O)O,6.2%
4,OC1C2[C@@H](O)CCCN2C[C@@H](O)[C@H]1O (stereo not given in full),-15.3%
5,COC1(O[C@H]2CC[C@H]3[C@@H]4CCC5=CC(=O)CC[C@]5(C)[C@H]4CC[C@]23C)CCCCC1,99.4% (active)
6,O=[N+]([O-])c1ccc(CS(=O)(=O)C(Cl)(Cl)Cl)o1,98.8% (active)
7,CC([CH2][Hg][Cl])c1ccccc1 (stereo not given),99.5% (active)
8,CC(C)CC[CH2][Pb]([CH2]CCC(C)C)([CH2]CCC(C)C)[O]C(=O)C(Cl)(Cl)Cl,98.7% (active)
9,COC1OC(OC)[CH]([Hg][Cl])C1OC (stereo not given),99.4% (active)
10,S=C=[N][Sn]([N]=C=S)([c]1ccccc1)[c]1ccccc1.c1ccc2nc(-c3ccc4ccccc4n3)ccc2c1,77.5% (active)
11,CSCCC([NH-])C(=O)O.CSCCC([NH-])C(=O)O.[Zn+2] (stereo not given),99.3% (active)
12,C[PH+](C)C.C[PH+](C)C.[Au],89% (active)
13,O=C(O)C(Br)C(Br)C(=O)O.[Ag] (stereo not given),99.2% (active)
14,CCC1CN1P(=O)(Oc1ccccc1)N1CC1CC (stereo not given),-20%
15,CCCCCc1cc(O)c(CCCC)c(O)c1,99% (active)
16,N#CC(Cl)(Cl)CCl,2.5%
17,O=C(Cc1c2ccccc2cc2c1ccc1ccccc12)N(CCCl)CCCl,99% (active)
18,CC[C@@]1(O)C(=O)OCc2c1cc1n(c2=O)Cc2cc3c(OC)cccc3nc2-1,78.8% (active)
19,CCOC(=O)NP(=O)(NNc1ccccc1)NNc1ccccc1,98.2% (active)
20,C=C1C(=O)O[C@@H]2C[C@@H](C)[C@@H]3C=CC(=O)[C@@]3(C)[C@@H](O)[C@H]12,32.2%

row,SMILES,growth inhibition
1,O=C(O)C(F)(F)F.[Ag],97.6% (active)
2,O=C(CBr)Nc1ccccc1,97.8% (active)
3,C1=C[N-]c2c3c(ccc2=C1)=CC=C[N-]3.C1=C[N-]c2c3c(ccc2=C1)=CC=C[N-]3.F[P-](F)(F)(F)(F)F.[Cu+2],99.1% (active)
4,O=[N+]([O-])/C=C/c1ccccc1Cl,91.2% (active)
5,CCOP(=S)(OCC)SSSP(=S)(OCC)OCC,33.9%
6,CCOC(=O)c1ccc(N=Cc2ccc(N(CCCl)CCCl)cc2C)cc1,37.9%
7,COc1ccc2c(c1)CCC(N1CCCC(=O)C1)C2 (stereo not given),25.1%
8,CCCCCCC(=O)[O][Hg][c]1ccccc1,99.7% (active)
9,CCC[CH2][Sn]1([CH2]CCC)[O]C(=O)c2cccnc2[S]1,79.8% (active)
10,C[AsH](C)CC[AsH](C)C.C[AsH](C)CC[AsH](C)C.C[AsH](C)CC[AsH](C)C.[Ni],96.5% (active)
11,O=c1[nH]c2ccccc2n1C1CCN(CCCC(c2ccc(F)cc2)c2ccc(F)cc2)CC1,63.8%
12,O=[C-]c1ccccc1[C-]=O.[Pd+2].c1ccc([PH+](c2ccccc2)c2ccccc2)cc1.c1ccc([PH+](c2ccccc2)c2ccccc2)cc1,60.9%
13,c1ccc(C(c2ccccc2)c2cccnc2)cc1,90.8% (active)
14,C#CC[As+](c1ccccc1)(c1ccccc1)c1ccccc1,88.9% (active)
15,CC[CH2][Pb]([CH2]CC)([CH2]CC)[O]C(C)=O,91.3% (active)
16,CC[PH+](CC)CC.[Cl][Au],90.8% (active)
17,CN(C)[PH+](N(C)C)N(C)C.CN(C)[PH+](N(C)C)N(C)C.[C-]#[O+].[C-]#[O+].[C-]#[O+].[C-]#[O+].[C-]#[O+].[C-]#[O+].[Co].[Co].[Hg],98.8% (active)
18,CC1=C(N2CC2)C(=O)c2nc3n(c2C1=O)CCC3OC(=O)CCl (stereo not given),66.1%
19,[N-]=[N+]=Nc1c([N+](=O)[O-])c(=O)n2c3c(cccc13)CCC2,90.2% (active)
20,CCC[CH2][Sn]1([CH2]CCC)[O]CC(CN2CCCCC2)[O]1 (stereo not given),87% (active)

# — PubChem BioAssay (NCI)
